Compound activity as filed in PubChem BioAssay.
This is a sample that favours compounds with a hit; in the whole collection about 1.8% have one here.
ClpP mod – qHTS Assay for Activators of ClpP; purified B. subtilis ClpP, FRET peptide cleavage, 20 min; AID 651965, 2013; Potency, µM (top dose mostly 57.5 µM); 340,000 compounds, 1.9% hits; active = well fitted falling curve with a large enough effect; inconclusive = small, poorly fitted or top-dose-only effect; inactive = no such curve, though single readings can be large or run the other way; note: the source files actives as falling curves though it sought activators and does not explain the sign; nearly all actives have a fitted effect of over 65% in size
Target sequence (P80244 whole entry, looked up): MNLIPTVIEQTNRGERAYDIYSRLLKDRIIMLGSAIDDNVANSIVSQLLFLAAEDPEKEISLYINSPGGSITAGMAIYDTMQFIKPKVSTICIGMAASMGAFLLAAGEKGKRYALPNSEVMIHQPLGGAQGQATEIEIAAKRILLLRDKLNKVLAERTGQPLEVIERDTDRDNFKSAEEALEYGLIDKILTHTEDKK
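Buffer: 100 mM Tris/HCl pH8, 100 mM KCl, 0.05% low protease BSA, 2.5% glycerol, 0.01% Tween-20. ClpP 10 microg/mL final; 20 min RT; delta FRET normalized to ADEP and DMSO controls.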
MBNL1-CUG inh – inhibitors of human MBNL1 binding to CUG repeat RNA; 280,000 compounds, 0.036% hits; Potency, µM (series often up to 57.5 µM), usual class: inhibitors; TR-FRET MBNL1-His/biotin-(CUG)12 binding, 665/545 ratio; Q9NR56; active = well fitted inhibition curve with a large enough effect in the signal ratio, with a control signal flat, not every such curve was filed as active; inconclusive = small, poorly fitted or top-dose-only effect, or effect the other way, or a change in a side signal; inactive = no such curve, though single readings can be large or run the other way; the % refers to the signal ratio
Target sequence (Q9NR56 whole entry, looked up): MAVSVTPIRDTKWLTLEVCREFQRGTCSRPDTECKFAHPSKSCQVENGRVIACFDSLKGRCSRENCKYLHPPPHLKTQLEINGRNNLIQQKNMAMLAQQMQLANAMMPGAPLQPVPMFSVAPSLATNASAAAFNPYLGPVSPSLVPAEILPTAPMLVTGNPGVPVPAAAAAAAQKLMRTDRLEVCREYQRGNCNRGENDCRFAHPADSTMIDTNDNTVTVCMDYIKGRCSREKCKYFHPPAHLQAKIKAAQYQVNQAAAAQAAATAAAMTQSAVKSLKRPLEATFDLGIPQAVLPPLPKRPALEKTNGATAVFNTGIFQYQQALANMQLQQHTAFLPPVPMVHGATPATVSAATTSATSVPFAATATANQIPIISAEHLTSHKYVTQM
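TR-FRET between His-tagged MBNL1 and biotin-(CUG)12 RNA, detected with Tb anti-His antibody (0.055 ng/ul) and streptavidin-XL665 (5 nM), 60 min at room temperature. Compounds titrated 92 nM to 58 uM; 665/545 nm ratio normalized to buffer and complex controls.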
TCR activator – T cell receptor activation; primary human leukocytes, anti-CD3, IL-2 HTRF, 48 h; Potency, µM (series often up to 9.22 µM), most hits filed as activators; 330,000 tested, under 10 active; AID 504894
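Primary human leukocytes incubated 48 hr with anti-CD3 beads plus compound, without co-stimulation. Secreted IL-2 measured by HTRF (europium cryptate/d2 anti-IL-2 pair, 320 nm excitation, 665 nm emission).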
Mito fusion act – mitochondrial division inhibition or fusion activation; 320,000 compounds, 0.23% hits; Potency, µM (titrated, usually from 46.1 µM), most hits filed as activators; S. cerevisiae fusion-defective mutant growth rescue, CellTiterGlo 48 h; note: nearly all actives have a fitted effect of over 45% in size
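Read-out: ATP-based luminescence (CellTiterGlo, 10 min ambient) reporting growth of fusion-defective ts yeast after 48 hours at 37C on glycerol/ethanol YPEG medium in the presence of compound.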
Glioma ERSR ind – induces the endoplasmic reticulum stress response in human glioma cells; 420,000 compounds, 0.02% hits; U87-MG GRP78 promoter luciferase reporter, 16 h; Potency, µM, hits mostly activators; note: series mostly up to about 76 µM; nearly all actives have a fitted effect of over 35% in size
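Stably transfected U87-MG glioma cells carrying a GRP78-based luciferase sensor; 16 h compound incubation. Luminescence end-point read 10 min after Bright-Glo addition at room temperature.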
AT treatment – potential ataxia-telangiectasia treatment | F2112 A-T fibroblasts, KAP-1 phosphorylation AlphaLISA; neocarzinostatin DNA damage 30 min before lysis | Potency, µM (series often up to 57.5 µM), hits mostly activators | 320,000 compounds, 0.19% hits | AID 485349; note: nearly all actives have a fitted effect of over 45% in size
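hTERT-immortalized A-T patient fibroblasts (F2112), 500 cells/well in OPTI-MEM, 1% FBS, got compounds for 60 min, then NCS for 30 min at 37C. Lysates were then assayed for phospho-KAP-1 by AlphaLISA (anti-pKAP1 donor, anti-KAP1 acceptor beads), 6 hr at 25C.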
A number is an active result; [ ] = dose if it differs, or a comment. Unless noted, calls come from the whole dose curve; as a rule, active = well fitted curve in the direction sought with a large enough effect; inconclusive = small, poorly fitted or top-dose-only effect, or another doubt; inactive = no such curve, though single readings can be large; an effect the other way counts as inactive or inconclusive.

How did O=C(CN1CCN(c2cccc(Cl)c2)CC1)N1CCCC1 do in these assays?
ClpP mod: inactive; MBNL1-CUG inh: inactive; TCR activator: inactive; Mito fusion act: inactive; Glioma ERSR ind: inactive; AT treatment: inactive

How did Cc1ccc(CN2CCCN(Cc3c(F)cccc3Cl)S2(=O)=O)cc1 do in these assays?
MBNL1-CUG inh: inactive; TCR activator: inactive; Mito fusion act: inactive; Glioma ERSR ind: inactive; AT treatment: inactive

Results for Cc1ccc(SCC(=O)Nc2ccc3oc(-c4ccc(F)cc4)nc3c2)cc1 ?
ClpP mod: 3.5µM; Glioma ERSR ind: inactive

Results for Clc1ccc2c(ccc[n+]2CCC2CCCCC2)c1 ?
ClpP mod: inactive; Glioma ERSR ind: inactive

How did O=C(Nc1ccc2nc(SCCOc3ccccc3Cl)sc2c1)c1cccs1 do in these assays?
ClpP mod: 11µM; Glioma ERSR ind: inactive

What do the screens show for `Cc1cccc2[nH]c3c(N4CCC5(CC4)OCCO5)ncnc3c12`?
ClpP mod: inconclusive; MBNL1-CUG inh: inactive; TCR activator: inactive; Mito fusion act: inactive; Glioma ERSR ind: inactive; AT treatment: inactive

What do the screens show for `O=C(OCCF)N1CCN(/[N+]([O-])=N/Oc2ccc([N+](=O)[O-])cc2[N+](=O)[O-])CC1`?
Glioma ERSR ind: inactive

Results for Cc1ncc2c(c1CNC(=O)c1cncs1)CCN(C(=O)c1ccc(C(C)(C)C)cc1)C2 ?
Glioma ERSR ind: inactive

How did COc1ccc(-c2cc(C(F)(F)F)nc(SCC(=O)Nc3cc(C)on3)n2)cc1 do in these assays?
ClpP mod: 3.98µM; MBNL1-CUG inh: inactive; TCR activator: inactive; Mito fusion act: inactive; Glioma ERSR ind: inactive; AT treatment: inactive

What do the screens show for `CCCCN(Cc1cc2cc(OC)ccc2[nH]c1=O)C(=O)COc1ccccc1`?
ClpP mod: inactive; TCR activator: inactive; Glioma ERSR ind: inactive

How did O=C(O)c1ccc2c(c1)OCCO2 do in these assays?
ClpP mod: inactive; MBNL1-CUG inh: inactive; TCR activator: inactive; Mito fusion act: inactive; Glioma ERSR ind: inactive; AT treatment: inactive

Results for CSc1ccccc1-c1nnc(-c2ccc(Cl)cc2Cl)o1 ?
ClpP mod: 35µM; MBNL1-CUG inh: inactive; TCR activator: inactive; Mito fusion act: inactive; Glioma ERSR ind: inconclusive; AT treatment: inactive

What do the screens show for `Cc1ccc(-c2nc3cccnc3o2)cc1NC(=O)COc1ccc(Cl)cc1C`?
ClpP mod: inconclusive; MBNL1-CUG inh: inactive; TCR activator: inactive; Mito fusion act: inactive; Glioma ERSR ind: inactive; AT treatment: inactive

Results for N#CC1(C#N)C(c2ccccc2)OC23CCCCC2C1(C#N)C(=N)O3 (configuration not stated) ?
ClpP mod: 14.1µM; TCR activator: inactive; Mito fusion act: inactive; Glioma ERSR ind: inactive; AT treatment: inactive

How did CCOc1ccc2nc(NCCNC(=O)Nc3cccc(C)c3)c(C#N)cc2c1 do in these assays?
ClpP mod: 15.8µM; MBNL1-CUG inh: inactive; TCR activator: inactive; Mito fusion act: inactive; Glioma ERSR ind: inactive; AT treatment: inactive

What do the screens show for `CCCN1CCC(=O)N(CCC#N)CC1`?
ClpP mod: inactive; Glioma ERSR ind: inactive

Results for CN(C(=O)Nc1ccc(Cl)c(Cl)c1)c1ccccc1C(=O)O ?
ClpP mod: inactive; MBNL1-CUG inh: inactive[11.5 µM]; TCR activator: inactive; Mito fusion act: 18µM; Glioma ERSR ind: inactive; AT treatment: inactive

How did COc1ccc(-c2nc3cc(NC(=O)CSc4ccc(C)cc4)ccc3o2)cc1 do in these assays?
ClpP mod: inactive

Results for N#Cc1c(N)oc(-c2ccc3c(c2)OCO3)c1-c1ccc2c(c1)OCO2 ?
ClpP mod: 14.1µM; MBNL1-CUG inh: inconclusive; TCR activator: inactive; Mito fusion act: inactive; Glioma ERSR ind: inactive

What do the screens show for `COC(=O)N1C(=O)[C@@](CC(C)C)(c2ccccc2)N1C(=O)OC`?
MBNL1-CUG inh: inactive; Mito fusion act: inactive; AT treatment: 35µM

How did CCc1ccccc1Nc1ccc(C(=O)O)cc1N do in these assays?
ClpP mod: 28µM; MBNL1-CUG inh: inactive; TCR activator: inactive; Mito fusion act: inactive; Glioma ERSR ind: inactive; AT treatment: inactive

Results for Nc1cc(C(=O)O)ccc1Nc1ccccc1 ?
ClpP mod: 10µM; MBNL1-CUG inh: inactive; TCR activator: inactive; Mito fusion act: inactive; Glioma ERSR ind: inactive; AT treatment: inactive

Results for N#Cc1ccc(-c2ccc(F)cc2)nc1Oc1ccc(Cl)c(Cl)c1 ?
ClpP mod: 39.8µM; MBNL1-CUG inh: inactive; TCR activator: inactive; Mito fusion act: inactive; Glioma ERSR ind: inactive; AT treatment: inactive

What do the screens show for `N#Cc1nc(-c2ccc(COc3ccccc3)o2)oc1NCc1cccnc1`?
ClpP mod: inconclusive; Glioma ERSR ind: inactive

How did COc1ccc(C(CNC(=O)C(C)Oc2ccc(Br)cc2)N2CCOCC2)cc1 (configuration not stated) do in these assays?
ClpP mod: 28µM; TCR activator: inactive; Mito fusion act: inactive; Glioma ERSR ind: inactive; AT treatment: inactive

What do the screens show for `CCOC(=O)C1CCN(C(=O)CCS(=O)(=O)c2ccc3c(c2)CCN3C(=O)CC)CC1`?
ClpP mod: 20µM; MBNL1-CUG inh: inactive; TCR activator: inactive; Mito fusion act: inactive; Glioma ERSR ind: inactive; AT treatment: inactive

What do the screens show for `CSc1nc2ncc3c(n2n1)CC1c2ccccc2CCN1C3=O` (configuration not stated)?
ClpP mod: 28µM; MBNL1-CUG inh: inactive; TCR activator: inactive; Mito fusion act: inactive; Glioma ERSR ind: inactive; AT treatment: inactive

How did CCC(C(=O)Nc1ccc(C(=O)O)cc1NC(=O)C(CC)c1ccccc1)c1ccccc1 (configuration not stated) do in these assays?
ClpP mod: inactive; MBNL1-CUG inh: inactive; Mito fusion act: inactive; Glioma ERSR ind: inactive; AT treatment: inactive

What do the screens show for `O=C1OCCC1Sc1nnc(-c2ccc(F)cc2)n1Cc1ccccc1` (configuration not stated)?
ClpP mod: 25µM; MBNL1-CUG inh: inactive; TCR activator: inactive; Mito fusion act: inactive; Glioma ERSR ind: inactive; AT treatment: inactive
